Source: the supplement of paper PMC3334620
The full ranking holds about 33,000 sequences; the median of “E-score (-0.5 to 0.5)” is about -0.032, and the highest 2% start at about 0.36. For the sample, the highest values were picked, then their nearest neighbours and some sequences at random.

What follows are sequences tested against T1, Sko1 (UniProt Q02100) (assay: PBM E-score (8-mer binding enrichment) (E-score (-0.5 to 0.5)); higher = stronger / more preferred TF binding). Settings: protein concentration: 200 nM; construct: GST-full length.
T1 sequence: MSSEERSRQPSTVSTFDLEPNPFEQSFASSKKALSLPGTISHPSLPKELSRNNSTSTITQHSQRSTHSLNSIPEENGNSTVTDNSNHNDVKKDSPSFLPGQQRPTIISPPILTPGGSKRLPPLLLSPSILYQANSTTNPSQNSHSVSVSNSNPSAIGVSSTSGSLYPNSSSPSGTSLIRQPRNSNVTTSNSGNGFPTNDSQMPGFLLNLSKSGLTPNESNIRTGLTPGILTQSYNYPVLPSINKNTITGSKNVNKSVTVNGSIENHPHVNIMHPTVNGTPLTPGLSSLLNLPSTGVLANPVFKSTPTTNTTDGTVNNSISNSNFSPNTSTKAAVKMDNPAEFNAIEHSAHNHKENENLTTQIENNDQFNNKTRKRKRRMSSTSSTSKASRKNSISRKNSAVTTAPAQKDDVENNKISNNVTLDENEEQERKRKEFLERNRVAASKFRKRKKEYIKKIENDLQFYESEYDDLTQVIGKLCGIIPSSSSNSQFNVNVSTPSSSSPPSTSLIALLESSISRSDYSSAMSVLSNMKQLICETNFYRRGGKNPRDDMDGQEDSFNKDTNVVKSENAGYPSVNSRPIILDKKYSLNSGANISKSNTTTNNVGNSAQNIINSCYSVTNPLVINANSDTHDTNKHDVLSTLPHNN
Experimental: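 Universal 'all 10-mer' protein binding microarrays (Agilent AMADID 015681) probed with GST-tagged S. cerevisiae TFs (full-length or DBD) made by in vitro transcription/translation (PURExpress), about 100-200 nM. Bound TF was detected with fluorescent anti-GST. Each ungapped 8-mer (which stands for itself and its reverse complement) is scored by the PBM enrichment score (E-score), a modified Wilcoxon-Mann-Whitney statistic from -0.5 to +0.5, computed with the Universal PBM Analysis Suite. Scale: above 0.35 generally sequence-specific binding.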

| Sequence | PBM E-score |
| --- | --- |
| AGTCGCGG | -0.312 |
| ATCGTCAC | 0.385 |
| AAAACAGT | 0.0855 |
| GAACGTCC | 0.117 |
| ACGTCACC | 0.489 |
| ATCGAAGG | 0.0197 |
| CAAGTATG | 0.0253 |
| AGATACGA | 0.208 |
| AAGTGTAG | 0.0389 |
| ATGGAGGG | -0.334 |
| GAGACTGC | -0.054 |
| CGAAGGGC | -0.104 |
| ACGTGCCA | 0.396 |
| CTAATGGA | -0.158 |
| ATTATGAC | 0.349 |
| CGCGAACC | -0.0595 |
| ACGTGGTC | 0.364 |
| CCTAATCC | -0.11 |
| AGGTTTTG | -0.0965 |
| CTCATGAC | 0.285 |
| CGACGTTA | 0.337 |
| CGTCACGC | 0.433 |
| AGTCGTCG | -0.148 |
| CACGTATC | 0.393 |
| CCAATGAC | 0.253 |

| Sequence | PBM E-score |
| --- | --- |
| AACTGGTC | -0.112 |
| CCTCATTA | 0.131 |
| AGACTATA | 0.00094 |
| AATAAGCT | 0.0887 |
| ATGTCGGC | -0.12 |
| ACCAACTG | -0.0438 |
| ATACGTAA | 0.491 |
| ATACGAAG | 0.223 |
| AATATGAT | 0.254 |
| TACTAGAA | 0.124 |
| TCCCGTAA | 0.11 |
| GACGTATC | 0.422 |
| GTGCATGA | 0.133 |
| AAGTGTCT | -0.135 |
| CACGTTGA | 0.25 |
| CGTCACAG | 0.438 |
| ACGTAGAA | 0.434 |
| CCGTATGA | 0.135 |
| CTTCGTAA | 0.287 |
| ACGTGTCC | 0.318 |
| TCGCGTCA | 0.408 |
| AGGTAACT | 0.0427 |
| CCACGTAG | 0.377 |
| AAGTATAT | 0.118 |
| AGGTACCT | -0.19 |

| Sequence | PBM E-score |
| --- | --- |
| GGGCAGAC | -0.242 |
| CCACGTTC | 0.0509 |
| CAAAGGGC | -0.252 |
| TCGTCAAA | 0.281 |
| AATTTCAC | -0.0415 |
| AATTGCGA | 0.0547 |
| CCTAAGAG | -0.0999 |
| ACGTCACG | 0.486 |
| CGATCGCG | 0.0985 |
| AATCCCGA | 0.105 |
| GGTAAACA | 0.136 |
| CCGTGACC | -0.28 |
| ACGTCAGT | 0.469 |
| CGTATTAC | 0.387 |
| AGTCAGTC | -0.02 |
| ATTCCCGG | -0.0536 |
| AACGTGCA | 0.191 |
| ACTTGTGG | -0.0685 |
| ACTTATTA | 0.157 |
| GTTACAAA | 0.213 |
| ACTACGTG | 0.415 |
| ATCGTATA | 0.197 |
| ACGTAACT | 0.459 |
| ACGTGTAT | 0.414 |
| ATAACGAA | 0.268 |

| Sequence | PBM E-score |
| --- | --- |
| GCATCGCA | -0.35 |
| CGCGTACG | 0.401 |
| AACTTACG | 0.408 |
| CTACGTTC | 0.272 |
| AGCTATAT | 0.172 |
| ACGTATAG | 0.437 |
| CATGACAC | 0.258 |
| AGAACGTC | 0.314 |
| GTTACTCA | 0.0403 |
| GTGTCATA | 0.298 |
| AGTCAATC | 0.017 |
| TCACAAGA | -0.00762 |
| GAAACGTA | 0.398 |
| ACCTGCAT | -0.13 |
| GCGTCACC | 0.341 |
| AGAAACAT | 0.152 |
| ACCGGTGG | -0.404 |
| AACACGAG | 0.033 |
| ACGTAGAG | 0.387 |
| AATCCTGG | -0.199 |
| CTTCGTGA | 0.186 |
| ACCTGTAT | -0.105 |
| GAAGTCGC | -0.139 |
| AGTCAACA | 0.0814 |
| ACATCAAG | 0.242 |

| Sequence | PBM E-score |
| --- | --- |
| AGACGTCC | 0.281 |
| CGTCAGAC | 0.394 |
| ATGTCCAA | 0.0296 |
| ACGTTAAG | 0.325 |
| CACACTAC | 0.0507 |
| ACGTATAA | 0.457 |
| CCTACGGC | -0.34 |
| AGGCAGTA | -0.129 |
| GTGTTCTA | 0.0982 |
| CGCGTCAC | 0.41 |
| ACGTGGTG | 0.376 |
| AAAGGCCA | -0.118 |
| GAAAAAAC | 0.201 |
| AAATACGT | 0.463 |
| CATATGAC | 0.404 |
| AAGATTAG | 0.062 |
| TAAAGAGA | 0.0871 |
| TCGTCTCA | -0.0858 |
| CATCTTAC | 0.228 |
| CACGTAGG | 0.396 |
| CCTATGCC | -0.3 |
| TGCGCGAA | 0.169 |
| GAAGGTAA | 0.0069 |
| AACTACGA | 0.198 |
| CGAATGAC | 0.351 |

| Sequence | PBM E-score |
| --- | --- |
| AGATGCAT | -0.0801 |
| CGTATATC | 0.319 |
| CGGCGTGA | -0.0945 |
| ATACGACG | 0.234 |
| ATTCAAGA | 0.0257 |
| AAAGTAAC | 0.0224 |
| AGAATCCC | -0.0186 |
| AGGTAAAT | 0.131 |
| AATGCGTA | 0.39 |
| AAGTATTG | 0.15 |
| TGAAGACA | 0.0964 |
| ACCTTGTG | -0.0718 |
| GGTTGCCA | -0.215 |
| CGAGTGGA | -0.154 |
| GTTACATA | 0.251 |
| CAACATCA | 0.294 |
| CAATGACA | 0.229 |
| AAGATCGT | 0.0795 |
| GTTGAGCA | 0.0589 |
| AACAGGGT | -0.192 |
| CAGGGAAG | -0.212 |
| AGTTGAAT | 0.135 |
| GTGACGCA | 0.457 |
| AAAACGTT | 0.207 |
| AACTACGC | 0.305 |

| Sequence | PBM E-score |
| --- | --- |
| CACGTAGA | 0.39 |
| AGTGACCA | -0.178 |
| ATGTATGA | 0.288 |
| AAGGATCC | -0.254 |
| GACACGTC | 0.382 |
| AGTAAGGC | -0.0198 |
| GAAACCCC | -0.221 |
| AGTCATGC | -0.0777 |
| CCAGAGAC | -0.251 |
| ACAGGTTC | -0.291 |
| AATGGCGG | -0.3 |
| GCCTTAGC | -0.113 |
| ACTACGAC | 0.181 |
| ATGACAAA | 0.154 |
| CGTACATA | 0.378 |
| GTCGTAAA | 0.282 |
| AGTAATAG | 0.264 |
| CGTTTACA | 0.138 |
| CTCGTCAG | 0.176 |
| CTCGTACC | 0.123 |
| AAGTCACT | 0.144 |
| CCGTCACG | 0.152 |
| ACGTTTTC | 0.396 |
